In PubChem BioAssay (EPA / NIEHS):
Records with an inconclusive call do not appear. The source made the active and inactive calls. How the source made its calls, unless noted: active means hit-call score of the fitted dose curve at least 0.9, where 1 is the maximum; inconclusive means response in the unintended direction; inactive means score below 0.9.

Experiments:
[1] = molecular target: Cellular tumor antigen p53 (Homo sapiens) (UniProt P04637); assay: TOX21_p53_BLA_p2_ratio: Tox21 HCT-116 p53 Agonism Beta-lactamase Assay, Ratio, Phase 2 (AID 2283592)
Method in brief: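 Cleaved-to-uncleaved substrate ratio (460 vs 530 nm) measured in HCT116 cells with an inducible beta-lactamase reporter linked to p53 activity. Compounds incubated 16 h at 37C before 2 h room-temperature CCF4-AM loading.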

[2] = TOX21_p53_BLA_p3_viability: Viability Assessment in the Tox21 HCT-116 p53 Agonism Beta-lactamase Assay, Phase 3 (AID 2283593);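 further: cells exposed to compound for 16 h before reading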
Method in brief: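 HCT-116 cells (4000/well) rested 5 h at 37C, then got DMSO compounds by pin tool (217-fold dilution) for 16 h at 37C, 5% CO2. After the bla read, CellTiter-Glo was added and luminescence read at 30 min, room temperature.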

[3] = molecular target: Cellular tumor antigen p53 (Homo sapiens) (UniProt P04637); assay: TOX21_p53_BLA_p3_ratio: Tox21 HCT-116 p53 Agonism Beta-lactamase Assay, Ratio, Phase 3 (AID 2283596)
Method in brief: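 Cells were seeded at 4000/well, rested 5 h at 37C, then dosed with DMSO compound solutions (217-fold dilution) for 16 h. CCF4-AM substrate was loaded for 2 h at room temperature, and the 460/530 nm emission ratio was fitted for gain of signal versus DMSO.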

[4] = TOX21_p53_BLA_p4_viability: Viability Assessment in the Tox21 HCT-116 p53 Agonism Beta-lactamase Assay, Phase 4 (AID 2283597);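 further: hits lower the luminescence signal meaning cytotoxicity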
Method in brief: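 Viability is taken as cellular ATP: after 16 h compound exposure of HCT116 cells and a 2 h room-temperature CCF4-AM substrate step, CellTiter-Glo reagent is added and luminescence is measured 30 min later.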

[5] = molecular target: Cellular tumor antigen p53 (Homo sapiens) (UniProt P04637); assay: TOX21_p53_BLA_p5_ratio: Tox21 HCT-116 p53 Agonism Beta-lactamase Assay, Ratio, Phase 5 (AID 2283599)
Method in brief: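 HCT-116 cells carrying a p53-inducible beta-lactamase reporter were seeded at 4000 cells/well and dosed after 5 h with compound in DMSO (217-fold dilution). After 16 h at 37C, CCF4-AM substrate was added for 2 h, and the 460/530 nm emission ratio was scored as gain-of-signal versus DMSO.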

[6] = TOX21_p53_BLA_p5_viability: Viability Assessment in the Tox21 HCT-116 p53 Agonism Beta-lactamase Assay, Phase 5 (AID 2283600)
Method in brief: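 Viability is taken from cellular ATP content, measured by luciferase luminescence in the same wells after the beta-lactamase ratio read. Cells are seeded at 4000 per well and exposed to DMSO-dissolved compounds, diluted 217-fold, for 16 h.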

[7] = molecular target: Cellular tumor antigen p53 (Homo sapiens) (UniProt P04637); assay: TOX21_p53_BLA_p4_ratio: Tox21 HCT-116 p53 Agonism Beta-lactamase Assay, Ratio, Phase 4 (AID 2283601)
Method in brief: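 HCT116 cells carrying an inducible beta-lactamase reporter were plated at 4000 cells/well, rested 5 h, then exposed to compounds in DMSO (217-fold dilution) for 16 h at 37C. CCF4-AM substrate was loaded 2 h at room temperature; 460/530 nm emission ratio scored gain-of-signal versus DMSO.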

[8] = CCTE_Harrill_HTTr_Viability_MCF7: CCTE's 6-hour Cell Viability Assessment for the High-Throughput Transcriptomics (HTTr) Platform, in MCF-7 cells cultured in DMEM + 10% fetal bovine serum, Harrill Lab (AID 2284010; active means hit-call score of the fitted dose curve at least 0.9, where 1 is the maximum; inactive means score below 0.9)
Method in brief: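 PI exclusion, high-content imaging; 8-pt dilution series, 6 h exposure; bidirectional fit vs DMSO (neg. ctrl/baseline); gain of signal = loss of membrane integrity.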

[9] = CCTE_Harrill_HTTr_Apoptosis_MCF7: CCTE's 6-hour Apoptosis Assessment for the High-Throughput Transcriptomics (HTTr) Platform, in MCF-7 cells cultured in DMEM + 10% fetal bovine serum, Harrill Lab (AID 2284011; active means hit-call score of the fitted dose curve at least 0.9, where 1 is the maximum; inactive means score below 0.9)
Method in brief: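 Cells are dosed with test chemicals at eight concentrations and imaged 6 hours later for caspase-3/7 activity using a green fluorogenic detection reagent. Activity is fitted in both directions against DMSO controls.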

Measured: outcome

Chain of Cellular tumor antigen p53 (Homo sapiens) (P04637 whole entry, looked up): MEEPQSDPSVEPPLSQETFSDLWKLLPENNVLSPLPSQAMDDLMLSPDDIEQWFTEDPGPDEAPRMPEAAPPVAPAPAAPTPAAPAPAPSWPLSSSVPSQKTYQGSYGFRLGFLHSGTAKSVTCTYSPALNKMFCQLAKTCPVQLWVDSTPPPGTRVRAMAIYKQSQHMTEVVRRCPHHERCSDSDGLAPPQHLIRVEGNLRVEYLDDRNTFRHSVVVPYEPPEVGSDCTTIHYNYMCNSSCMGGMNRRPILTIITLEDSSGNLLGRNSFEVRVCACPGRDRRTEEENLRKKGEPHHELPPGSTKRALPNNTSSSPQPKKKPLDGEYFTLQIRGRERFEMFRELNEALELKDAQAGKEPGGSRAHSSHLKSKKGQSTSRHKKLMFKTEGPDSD

c1ccc([C@H]2CN3CCSC3=N2)cc1
inactive: [1] | [2] | [3] | [4] | [5] | [6] | [7] | [8] | [9]

CN1C[C@@H]2C[C@H]1CN2c1cc2c(cc1F)c(=O)c(C(=O)O)cn2C1CC1
inactive: [1] | [2] | [3] | [4] | [5] | [7]

CC1C(=O)CC2C3(C)CCC2(C(C)C(=O)O)C(=O)C13 (stereo unspecified)
inactive: [1] | [2] | [3] | [4] | [5] | [7]
